SW480 rereplic = DNA re-replication induction in SW480 cells | SW480 DNA re-replication, Hoechst DNA content imaging, 48 h | actives 1.8% (n = 340,000) | Potency, µM (titrated, usually from 46.1 µM), for inactives: at the highest dose re-replication activation, actives largely listed as activators; further: potency means the concentration at half of the fitted maximal effect; % of control where 0% means no effect; nearly all actives have a fitted effect of over 55% in size
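Image-based read-out: total Hoechst fluorescence of nuclei (405 nm excitation, 500-530 nm emission), with hits raising the fraction of high-intensity nuclei. SW480 colon cells incubated 48 hr with compounds at 37 C.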
MCF10A rerep = DNA re-replication induction in MCF 10a cells. MCF 10A DNA re-replication, Hoechst nuclear intensity, 48 h. Potency, µM (series often up to 46.1 µM), for the others: at the top dose activity, positive = re-replication, actives largely listed as activators. actives 2.9% (n = 350,000); further: potency means the concentration at half of the fitted maximal effect; % of control where 0% means no effect; nearly all actives have a fitted effect of over 50% in size
KB-V1 MDR tox = KB-V1 MDR subline cytotoxicity. KB-V1 MDR cells viability, CellTiter-Glo, 72 h. actives 3.4% (n = 400,000). Potency, µM (highest dose often 46.1 µM), usual class: cytotoxic. AID 1347076; further: potency means the concentration at half of the fitted maximal effect; on the % scale 0 is the no-effect control and ±100 the full control effect; nearly all actives have a fitted effect of over 60% in size
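qHTS viability screen in drug-selected KB-V1 MDR cells: 72 h compound treatment at 37 degrees C, ATP luminescence end point.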
Giardia killer = kills Giardia lamblia. activity change, % at 7.66 µM, hits read low. Giardia lamblia trophozoite viability. actives 0.15% (n = 340,000); in the data active means activity change below about -80%; inconclusive means between about -30% and that limit;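 further: parasites exposed to compound for two days anaerobically before the ATP read; on the % scale 0 is the no-effect control and ±100 the full control effect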
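Viability, read as ATP luminescence: trophozoites at 100 cells/well, compound added, 48 hrs anaerobic at 37 deg C, then 15-30 min room-temperature development before reading.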
KB-3-1 cytotox = kills parental KB-3-1 adenocarcinoma cells. Potency, µM (series often up to 46.1 µM), actives largely listed as cytotoxic. KB-3-1 viability, CellTiter-Glo ATP luminescence, 72 h. actives 1.4% (n = 400,000); further: potency means the concentration at half of the fitted maximal effect; on the % scale 0 is the no-effect control and ±100 the full control effect; nearly all actives have a fitted effect of over 60% in size
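Parental KB-3-1 viability, qHTS format: 72 h compound exposure, 37 °C; CellTiter-Glo; media-only wells and DMSO plates as controls; concentration-effect fits on corrected data.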
S-ASM inh = human S-ASM enzyme inhibition. placental ASM, HMU-PC fluorogenic substrate, 60 min. Potency, µM (top dose mostly 57.5 µM), inactives show at the top dose activity change, negative = inhibition, usual class: inhibitors. AID 504937. actives 0.006% (n = 340,000). P17405; further: potency means the concentration at half of the fitted maximal effect
Target sequence (P17405 47-631 limits assumed): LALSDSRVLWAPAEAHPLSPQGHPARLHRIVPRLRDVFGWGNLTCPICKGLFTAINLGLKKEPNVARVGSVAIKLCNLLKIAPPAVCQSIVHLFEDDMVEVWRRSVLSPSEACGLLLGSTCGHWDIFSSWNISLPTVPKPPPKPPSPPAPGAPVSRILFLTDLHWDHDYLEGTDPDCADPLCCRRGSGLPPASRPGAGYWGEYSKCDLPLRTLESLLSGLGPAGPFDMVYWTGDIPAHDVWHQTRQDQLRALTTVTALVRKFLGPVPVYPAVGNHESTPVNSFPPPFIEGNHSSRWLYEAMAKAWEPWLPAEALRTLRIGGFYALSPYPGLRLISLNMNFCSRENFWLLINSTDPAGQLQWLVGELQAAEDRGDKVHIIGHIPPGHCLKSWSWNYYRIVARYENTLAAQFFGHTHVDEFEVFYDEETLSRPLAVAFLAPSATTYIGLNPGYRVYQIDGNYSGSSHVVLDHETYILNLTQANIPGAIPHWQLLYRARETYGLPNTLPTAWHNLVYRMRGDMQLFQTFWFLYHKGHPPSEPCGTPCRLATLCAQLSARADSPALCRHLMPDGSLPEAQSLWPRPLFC
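Fluorogenic HMU-PC substrate (9 uM final) is turned over by placental ASM in 60 min at 37 C after a 10 min compound preincubation. Reaction ended by alkaline stop (pH 10), with fluorescence read at 386/447 nm.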
Numbers without * were called inactive; i = inactive; ? = inconclusive; / = no result shown; ! = not active in a repeat. Hits are enriched below; roughly 6.9% of the tested compounds scored in any of these assays. Unless noted, the call rests on the fitted dose curve; in most records, active means well fitted curve in the direction sought with a large enough effect; inconclusive means small, poorly fitted or top-dose-only effect, or another doubt; inactive means no such curve, though single readings can be large; an effect the other way counts as inactive or inconclusive.

SMILES | SW480 rereplic | MCF10A rerep | KB-V1 MDR tox | Giardia killer | KB-3-1 cytotox | S-ASM inh
Cn1c(=O)c2c(nc(Br)n2CCc2ccccc2)n(C)c1=O | -8% | 12% | 16µM* | -4 | i | -3%
COc1ccc2nc3c(cc2c1)c(NC(=O)CC(C)C)nn3CC(C)C | 8.2µM* | 7.3µM* | i | -18 | i | 485%
C=CCn1c(N)c(C(=O)Nc2ccccc2OC)sc1=S | -7% | 4% | i | -1 | i | -2%
NC(=Nc1ccccc1)N(c1ccccc1)c1ccccc1 | ? | 12µM* | i | 0 | i | 7%
CCCCn1c(N)c(N(CCC(C)C)C(=O)c2ccc([N+](=O)[O-])s2)c(=O)[nH]c1=O | ? | 23µM* | i | -29 | i | 10%
CC(C)C[C@H](NC(=O)[C@@H](Cc1c[nH]c2ccccc12)NC(=O)[C@@H](Cc1ccc(O)cc1)NC(=O)[C@@H](CO)NC(=O)[C@@H](Cc1c[nH]c2ccccc12)NC(=O)C(Cc1cnc[nH]1)NC(=O)C1CCC(=O)N1)C(=O)N[C@@H](CCCN=C(N)N)C(=O)N1CCC[C@@H]1C(=O)NCC(N)=O (some centres undefined) | -2% | -3% | / | / | / | /
CCN(Cc1ccccc1)C(=O)Cn1c(=O)n(Cc2ccccc2)c(=O)c2c1c1cc(OC)ccc1n2C | / | / | i | / | i | /
CN(C(=O)CSc1nnc(-c2ccc(Cl)cc2)n1CC1CCCO1)C1CCS(=O)(=O)C1 (centres undefined) | -6% | 1% | i | -21 | i | 1%
COc1cccc(-c2cc(C(F)(F)F)n3nc(C(=O)Nc4c(C)n(C)n(-c5ccccc5)c4=O)cc3n2)c1 | 4% | -4% | i | 9 | i | 4%
CN(C(=O)COC(=O)CNC(=O)C1CCCCC1)c1ccccc1 | 21µM* | -3% | ? | 7 | i | 1%
CC(=O)C1(O)Cc2c(O)c3c(c(O)c2C(OC2CC(N)C(O)C(C)O2)C1)C(=O)c1c(O)cccc1C3=O (centres undefined) | ? | 2% | ? | / | 0.58µM* | /
COCCCNCC(=O)Nc1ccc(OC(F)(F)F)cc1 | ? | ? | i | -18 | i | -1%
O=C(COc1ccc(Br)cc1)N(Cc1ccccc1)c1ccccn1 | -3% | 11% | 18µM* | -7 | i | -2%
O=C(CN(c1ccc(Cl)c(C(F)(F)F)c1)S(=O)(=O)c1ccccc1)N1CCc2ccccc2C1 | / | / | i | / | i | /
CNc1cnc(-c2ccccc2OC)cn1 | / | / | i | / | i | /
CCOC(=O)c1c(S(=O)(=O)N2CCCC(C(=O)N3CCN(c4ccc(F)cc4)CC3)C2)c(C)n(C)c1C (centres undefined) | / | / | i | / | i | /
CCOC(=O)C1=CCN(S(=O)(=O)c2ccc(F)cc2)C1c1cccc(Cl)c1 (centres undefined) | / | / | 8.2µM* | / | ? | /
COc1ccc2c(c1)OC[C@H]1[C@H]2N2C(=O)[C@H](C)NC(=O)[C@@]2(C)[C@H]1c1ccccc1 | -9% | 2% | i | -1 | i | 1%
CC(C)c1nnc(N2C(=O)c3oc4ccccc4c(=O)c3C2c2cccc(O)c2)s1 (centres undefined) | / | / | i | / | i | /
CC(Oc1ccc(C(=O)c2ccccc2)cc1)C(=O)N1CCOCC1 (centres undefined) | -2% | 2% | i | -7 | i | 3%
O=C(COc1ccccc1[N+](=O)[O-])Nc1ccc(NC(=O)c2cc3ccccc3o2)cc1 | -39% | ? | i | -7 | i | -6%
CCCCc1nc2n[nH]c(N)c2c2c1CCCC2 | 1% | ? | 0.52µM* | 3 | 4.1µM* | -2%
O=C1CCn2nc(-c3ccc(Cl)cc3)cc2N1 | -7% | -5% | ? | 10 | 1.8µM* | -3%
COc1ccc(COC(=O)c2cc([N+](=O)[O-])ccc2N2CCOCC2)cc1F | ? | 21% | 0.073µM* | -15 | 0.13µM* | ?
O=C(CSC(=S)N1CCCC1)N(Cc1nnc(-c2ccccc2Cl)o1)C1CC1 | -5% | 0% | 4.6µM* | 21 | i | 1%
SMILES | SW480 rereplic | MCF10A rerep | KB-V1 MDR tox | Giardia killer | KB-3-1 cytotox | S-ASM inh
O=C(c1ccc(S(=O)(=O)c2ccc(F)cc2)c([N+](=O)[O-])c1)N1CCCCCC1 | ? | ? | 8.2µM* | 8 | i | 0%
COc1cc(N(C)C)ccc1C=c1c2ccccc2n2c1cc(-c1ccccc1)[n+]2C | ? | 8% | ? | -27 | 1µM* | ?
Cc1ccc2[nH]c3c(c2c1)CCCC3C(N)=O (centres undefined) | 13% | 18% | i | -13 | i | 4%
O=C(CN1CCN(S(=O)(=O)c2ccc(Br)s2)CC1)NC1CCCCC1 | -2% | -1% | 10µM* | -15 | i | -2%
CCOC(=O)c1cc2c(=O)n3ccccc3nc2n(C(C)C)c1=NC(=O)c1ccco1 | 7.3µM* | 7.3µM* | ? | 7 | i | i
COc1cccc(CNC(=O)CCS(=O)(=O)c2cc3c4c(c2)CCN4C(=O)CC3)c1 | / | / | i | / | i | /
Cc1ccc(Cn2c(=N)c(C(=O)NCCN3CCOCC3)cc3c(=O)n4ccccc4nc32)cc1 | ? | 0.58µM* | i | 3 | i | 1%
Cc1ccc2[nH]cc(C(c3ccccc3)c3cccs3)c2c1 (centres undefined) | / | / | i | / | i | /
Oc1ccccc1C1C=C(c2ccc3c(c2)OCO3)NC(c2ccc(Br)cc2)N1 (centres undefined) | / | / | i | -9 | i | /
CN(C)[C@H]1C(=O)C(C(=O)NCN2CCCC2)=C(O)[C@]2(O)C(=O)C3=C(O)c4c(O)cccc4[C@](C)(O)[C@H]3C[C@H]12 | -2% | -1% | / | / | / | /
COc1ccc(NC(=O)c2cc(-c3ccccc3OC)on2)cc1 | 3.5µM* | ? | 1µM* | 14 | 4µM* | -8%
O=C(N/N=C/c1cc(Cl)ccc1O)c1cccnc1 | 1.3µM* | ? | i | -14 | ? | 3%
COc1ccc(CCNC(=O)C2CCN(S(=O)(=O)c3c(C)noc3/C=C/c3ccc(C)cc3)CC2)cc1OC | / | / | i | / | i | /
Cc1c(N=Cc2ccc(Br)s2)cccc1[N+](=O)[O-] | -7% | 5% | i | 13 | i | -3%
Cc1cc(/C=N/NC(N)=S)c(C)n1-c1ccc(Cl)cc1 | ? | 8.2µM* | i | 10 | i | -4%
CS/C(=N\S(=O)(=O)c1cccs1)NC(=O)CSc1nc2ccccc2s1 | -5% | 12µM*! | i | 2 | i | -2%
COc1ccc(NC(=O)c2cc(-c3ccccn3)nc3c(C)cc(C)cc23)c(C)c1 | ? | 10µM* | / | 2 | / | 1%

Screening data deposited in PubChem by National Center for Advancing Translational Sciences (NCATS).
